“And” between values parts separate entries of the source, which are not always exact repeats. Equal values may be shown once. Read-outs that look alike come from different tables or passages of the source.
Experiments:
MYO3B = settings: concentration: 1 μM, replicates: in singlicate, n = 1
NDR1 = tested on: T1, NDR1; settings: concentration: 1 μM, replicates: in singlicate, n = 1
T1 construct: gene STK38

NDR2 = settings: concentration: 1 μM, replicates: in singlicate, n = 1
NEK10 = settings: concentration: 1 μM, replicates: in singlicate, n = 1
NEK11 = settings: concentration: 1 μM, replicates: in singlicate; n = 1
NEK1 = settings: concentration: 1 μM, replicates: in singlicate, n = 1
NEK2 = settings: concentration: 1 μM, replicates: in singlicate, n = 1
NEK3 = settings: concentration: 1 μM, replicates: in singlicate, n = 1
NEK4 = settings: concentration: 1 μM, replicates: in singlicate, n = 1
NEK5 = settings: concentration: 1 μM, replicates: in singlicate, n = 1
NEK6 = settings: concentration: 1 μM, replicates: in singlicate, n = 1
NEK7 = settings: concentration: 1 μM, replicates: in singlicate; n = 1
NEK9 = settings: concentration: 1 μM, replicates: in singlicate, n = 1
NIK = tested on: T2, NIK; settings: concentration: 1 μM, replicates: in singlicate, n = 1
T2 construct: gene MAP3K14

NIM1 = tested on: T3, NIM1; settings: concentration: 1 μM, replicates: in singlicate, n = 1
T3 construct: gene MGC42105

NLK = settings: concentration: 1 μM, replicates: in singlicate, n = 1
OSR1 = tested on: T4, OSR1; settings: concentration: 1 μM, replicates: in singlicate, n = 1
T4 construct: gene OXSR1

PAK1 = settings: concentration: 1 μM, replicates: in singlicate, n = 1
PAK2 = settings: concentration: 1 μM, replicates: in singlicate, n = 1
PAK3 = settings: concentration: 1 μM, replicates: in singlicate, n = 1
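Also: KINOMEscan kinase panel screen.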

Question: For `Cn1ccc2ncnc(Oc3ccc(NC(=O)Nc4ccncc4)c(Cl)c3)c21`, which “%Inh” value (MYO3B) is on record?
Answer: 13%

Question: And the “%Inh” value (NDR1)?
Answer: 0%

Question: What about the “%Inh” value (NDR2) of the same compound?
Answer: 17%

Question: What about the “%Inh” value (NEK10) of the same compound?
Answer: 14%

Question: What about the “%Inh” value (NEK11) of the same compound?
Answer: 0%

Question: And the “%Inh” value (NEK1)?
Answer: 0%

Question: And the “%Inh” value (NEK2)?
Answer: 0%

Question: What about the “%Inh” value (NEK3) of the same compound?
Answer: 24%

Question: What about the “%Inh” value (NEK4) of the same compound?
Answer: 0%

Question: What about the “%Inh” value (NEK5) of the same compound?
Answer: 3%

Question: What about the “%Inh” value (NEK6) of the same compound?
Answer: 0%

Question: And the “%Inh” value (NEK7)?
Answer: 0%

Question: And the “%Inh” value (NEK9)?
Answer: 0%

Question: And the “%Inh” value (NIK)?
Answer: 0%

Question: And the “%Inh” value (NIM1)?
Answer: 0%

Question: What about the “%Inh” value (NLK) of the same compound?
Answer: 0%

Question: What about the “%Inh” value (OSR1) of the same compound?
Answer: 0%

Question: What about the “%Inh” value (PAK1) of the same compound?
Answer: 16%

Question: And the “%Inh” value (PAK2)?
Answer: 2%

Question: And the “%Inh” value (PAK3)?
Answer: 0%

Question: `CC(C)(CN)c1nc(-c2ccc(Cl)c(O)c2)c(-c2ccncc2)[nH]1.O=C(O)C(F)(F)F` [SB-477794] was tested. Which “%Inh” value (MYO3B; 1 µM) did it give?
Answer: 0% and 47%

Question: And the “%Inh” value (NDR1; 1 µM)?
Answer: 40% and 49%

Question: And the “%Inh” value (NDR2; 1 µM)?
Answer: 63% and 52%

Question: What about the “%Inh” value (NEK10; 1 µM) of the same compound?
Answer: 19% and 24%

Question: And the “%Inh” value (NEK11)?
Answer: 0%

Question: And the “%Inh” value (NEK1; 1 µM)?
Answer: 0% and 100%

Question: What about the “%Inh” value (NEK2; 1 µM) of the same compound?
Answer: 12% and 0%

Question: And the “%Inh” value (NEK3; 1 µM)?
Answer: 26% and 0%

Question: What about the “%Inh” value (NEK4; 1 µM) of the same compound?
Answer: 21% and 10%

Question: And the “%Inh” value (NEK5; 1 µM)?
Answer: 13% and 3%

Question: What about the “%Inh” value (NEK6; 1 µM) of the same compound?
Answer: 0% and 2%

Question: And the “%Inh” value (NEK7)?
Answer: 0%

Question: What about the “%Inh” value (NEK9; 1 µM) of the same compound?
Answer: 0% and 11%

Question: And the “%Inh” value (NIK; 1 µM)?
Answer: 0% and 3%

Question: What about the “%Inh” value (NIM1; 1 µM) of the same compound?
Answer: 4% and 0%

Question: What about the “%Inh” value (NLK; 1 µM) of the same compound?
Answer: 98.1% and 98.4%

Question: What about the “%Inh” value (OSR1; 1 µM) of the same compound?
Answer: 4% and 0%

Question: And the “%Inh” value (PAK1; 1 µM)?
Answer: 23% and 11%

Question: And the “%Inh” value (PAK2; 1 µM)?
Answer: 1% and 0%

Question: And the “%Inh” value (PAK3; 1 µM)?
Answer: 35% and 39%

Question: For `COCCNC(=O)c1ccc(-c2cc(C(=O)NC3CC3)cc(F)c2C)cc1` [GW868318], which “%Inh” value (MYO3B) is on record?
Answer: 24%

Question: And the “%Inh” value (NDR1)?
Answer: 33%

Question: What about the “%Inh” value (NDR2) of the same compound?
Answer: 21%

Question: And the “%Inh” value (NEK10)?
Answer: 3%

Question: What about the “%Inh” value (NEK11) of the same compound?
Answer: 27%

Question: And the “%Inh” value (NEK1)?
Answer: 0%

Question: What about the “%Inh” value (NEK2) of the same compound?
Answer: 0%

Question: And the “%Inh” value (NEK3)?
Answer: 26%

Question: What about the “%Inh” value (NEK4) of the same compound?
Answer: 14%

Question: What about the “%Inh” value (NEK5) of the same compound?
Answer: 8%

Question: And the “%Inh” value (NEK6)?
Answer: 22%

Question: And the “%Inh” value (NEK7)?
Answer: 0%

Question: What about the “%Inh” value (NEK9) of the same compound?
Answer: 0%

Question: And the “%Inh” value (NIK)?
Answer: 48%

Question: And the “%Inh” value (NIM1)?
Answer: 59%

Question: And the “%Inh” value (NLK)?
Answer: 11%

Question: What about the “%Inh” value (OSR1) of the same compound?
Answer: 30%

Question: What about the “%Inh” value (PAK1) of the same compound?
Answer: 20%

Question: What about the “%Inh” value (PAK2) of the same compound?
Answer: 49%

Question: What about the “%Inh” value (PAK3) of the same compound?
Answer: 27%

Question: With `Cl.Nc1ncnc2occ(-c3ccc(NC(=O)Nc4cc(C(F)(F)F)ccc4F)cc3)c12` [SB-707548] as the compound, how does the “%Inh” value (MYO3B) read?
Answer: 57%

Question: What about the “%Inh” value (NDR1) of the same compound?
Answer: 29%

Question: And the “%Inh” value (NDR2)?
Answer: 40%

Question: And the “%Inh” value (NEK10)?
Answer: 1%

Question: What about the “%Inh” value (NEK11) of the same compound?
Answer: 0%

Question: And the “%Inh” value (NEK1)?
Answer: 40%

Question: What about the “%Inh” value (NEK2) of the same compound?
Answer: 37%

Question: What about the “%Inh” value (NEK3) of the same compound?
Answer: 1%

Question: What about the “%Inh” value (NEK4) of the same compound?
Answer: 5%

Question: What about the “%Inh” value (NEK5) of the same compound?
Answer: 30%

Question: What about the “%Inh” value (NEK6) of the same compound?
Answer: 0%

Question: And the “%Inh” value (NEK7)?
Answer: 0%

Question: And the “%Inh” value (NEK9)?
Answer: 76%

Question: What about the “%Inh” value (NIK) of the same compound?
Answer: 36%

Question: What about the “%Inh” value (NIM1) of the same compound?
Answer: 28%

Question: And the “%Inh” value (NLK)?
Answer: 26%

Question: What about the “%Inh” value (OSR1) of the same compound?
Answer: 3%

Question: And the “%Inh” value (PAK1)?
Answer: 24%

Question: And the “%Inh” value (PAK2)?
Answer: 30%

Question: What about the “%Inh” value (PAK3) of the same compound?
Answer: 15%

Question: With `Cc1cccc(Cn2ccn3c(=O)cc(N4CCOCC4)nc23)c1` [GSK2297542] as the compound, how does the “%Inh” value (MYO3B) read?
Answer: 0%

Question: And the “%Inh” value (NDR1)?
Answer: 33%

Question: And the “%Inh” value (NDR2)?
Answer: 0%

Question: And the “%Inh” value (NEK10)?
Answer: 14%

Question: And the “%Inh” value (NEK11)?
Answer: 6%

Question: And the “%Inh” value (NEK1)?
Answer: 12%

Question: And the “%Inh” value (NEK2)?
Answer: 15%

Question: And the “%Inh” value (NEK3)?
Answer: 15%

Question: And the “%Inh” value (NEK4)?
Answer: 16%

Question: And the “%Inh” value (NEK5)?
Answer: 19%

Question: What about the “%Inh” value (NEK6) of the same compound?
Answer: 2%

Question: And the “%Inh” value (NEK7)?
Answer: 0%

Question: And the “%Inh” value (NEK9)?
Answer: 15%

Question: What about the “%Inh” value (NIK) of the same compound?
Answer: 0%

Question: What about the “%Inh” value (NIM1) of the same compound?
Answer: 8%

Question: And the “%Inh” value (NLK)?
Answer: 15%

Question: What about the “%Inh” value (OSR1) of the same compound?
Answer: 19%

Question: What about the “%Inh” value (PAK1) of the same compound?
Answer: 18%

Question: And the “%Inh” value (PAK2)?
Answer: 25%

Question: And the “%Inh” value (PAK3)?
Answer: 3%

— PMC5540273 (PLoS ONE, 2017)
